# Source: PubChem (National Center for Advancing Translational Sciences (NCATS))
# Sampled rows, rich in hits. Any-hit rate of the full collection: about 15%.
# TDP1 cell CPT – growth inhibition of DT40 Tdp1-/-;hTDP1 cells with camptothecin (screen for TDP1 inhibitors); 420,000 compounds, 12% hits; Potency, µM (doses to about 46.2 µM), actives largely listed as inhibitors; chicken DT40 Tdp1-/-;hTDP1 cells + 20 nM CPT, ATP luminescence, 48 h; note: nearly all actives have a fitted effect of over 55% in size
#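 Cell growth measured by CellTiter-Glo luminescence after a minimum 48 h, 37 C compound exposure with 20 nM CPT in Tdp1-knockout DT40 cells stably expressing hTDP1, seeded 400/well; qHTS titration format.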
# RORg inh – ROR gamma (mouse) transcription inhibition | P51450 | Drosophila S2 Gal4-RORgamma UAS-luciferase reporter, 20 h | Potency, µM (series often up to 53.6 µM), hits mostly inhibitors | 310,000 compounds, 5.4% hits; note: nearly all actives have a fitted effect of over 60% in size
#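 Drosophila Schneider cells stably carrying a metallothionein-driven Gal4 DBD–ROR gamma fusion and a UAS-Photinus luciferase reporter were exposed to compound for 1 hr, then induced with copper sulfate (700 uM final) for 20 hr at ambient temperature before luminescence reading.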
# Gal4-VP16 FLuc – counter-screen for ROR gamma inhibitors: Gal4-VP16 reporter; 310,000 compounds, 3.5% hits; Potency, µM (highest dose often 53.6 µM), actives largely listed as inhibitors; Drosophila S2 Gal4-VP16 UAS-luciferase, luminescence, 20 h;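 note: Gal4-VP16 expression switched on by copper sulfate through the metallothionein promoter; nearly all actives have a fitted effect of over 50% in size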
# DT40 TDP1 no CPT – qHTS for Inhibitors of human tyrosyl-DNA phosphodiesterase 1 (TDP1): qHTS in cells in absence of CPT. DT40 Tdp1-/- hTDP1 cells, no CPT, ATP luminescence, 48 h. Potency, µM (highest dose often 46.2 µM), usual class: inhibitors. 420,000 compounds, 15% hits. AID 686978, 2013; note: nearly all actives have a fitted effect of over 55% in size
#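 Growth kinetics read by CellTiter-Glo luminescence after ≥48 hr at 37 °C. Cells: DT40 Tdp1-/- stably carrying human TDP1, 400 per well, compound exposure in the absence of CPT (DMSO vehicle).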
# ELG1 repair inh – ELG1-dependent DNA repair inhibition. AID 504467. HEK293T ELG1-luciferase reporter, luminescence, 16 h; DNA damage induced by 5-fluorouridine. 330,000 compounds, 2.3% hits. Potency, µM (top dose mostly 46.1 µM), hits mostly inhibitors; note: nearly all actives have a fitted effect of over 55% in size
#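 Quantitative HTS, concentration-response format. 2,000 cells/well co-treated with 5-fluorouridine and compound, 16 hr in 5% CO2 at 37 °C; ONE-Glo luminescence read after 30 min.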
# 12-LOX inh – inhibitors of human 12S-lipoxygenase ALOX12; AID 1671190; P18054; Potency, µM (highest dose often 108 µM), most hits filed as inhibitors; purified 12hLO, xylenol orange hydroperoxide absorbance; 580,000 compounds, 1.1% hits
# Target sequence (P18054 whole entry, looked up): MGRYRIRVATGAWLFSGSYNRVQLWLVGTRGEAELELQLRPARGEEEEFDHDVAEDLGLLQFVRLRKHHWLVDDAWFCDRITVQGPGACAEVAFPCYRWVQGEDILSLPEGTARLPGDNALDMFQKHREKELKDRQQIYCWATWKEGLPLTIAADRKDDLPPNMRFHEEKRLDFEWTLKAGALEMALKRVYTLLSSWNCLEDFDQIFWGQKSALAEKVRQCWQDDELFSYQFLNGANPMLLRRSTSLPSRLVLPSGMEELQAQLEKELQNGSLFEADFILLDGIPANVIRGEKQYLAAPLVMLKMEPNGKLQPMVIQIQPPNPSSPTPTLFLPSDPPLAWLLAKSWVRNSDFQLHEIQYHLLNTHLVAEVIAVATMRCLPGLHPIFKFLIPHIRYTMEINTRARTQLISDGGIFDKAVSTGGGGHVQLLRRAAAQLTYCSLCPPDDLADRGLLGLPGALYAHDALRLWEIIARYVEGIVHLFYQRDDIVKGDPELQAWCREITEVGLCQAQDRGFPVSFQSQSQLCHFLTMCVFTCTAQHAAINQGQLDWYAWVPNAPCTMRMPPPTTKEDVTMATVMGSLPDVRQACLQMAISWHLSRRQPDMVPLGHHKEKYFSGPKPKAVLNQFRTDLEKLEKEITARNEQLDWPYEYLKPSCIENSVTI
#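 Hydroperoxide product was detected by ferrous iron/xylenol orange as the 573 to 405 nm absorbance ratio. Arachidonic acid at 40 uM (final) was turned over for 30 min at room temperature by 150 nM human 12hLO, pH 7.0 Hepes buffer, after 15 min compound preincubation.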
# A number is an active result; n = inactive; u = inconclusive; x = no result given; ! = not active in a repeat. Calls come from the whole dose curve; as a rule, active = well fitted curve in the direction sought with a large enough effect; inconclusive = small, poorly fitted or top-dose-only effect, or another doubt; inactive = no such curve, though single readings can be large; an effect the other way counts as inactive or inconclusive.
SMILES,TDP1 cell CPT,RORg inh,Gal4-VP16 FLuc,DT40 TDP1 no CPT,ELG1 repair inh,12-LOX inh
CN(CC(=O)N1CCN(Cc2ccccc2)CC(O)C1)C1CCCC1 (stereo not drawn),x,x,x,x,x,n
CC(C)(C)C(=O)NCc1ccnc2[nH]ccc12,x,x,x,x,x,n
Cc1ccc(CNC(=O)c2cc(S(=O)(=O)N3CCCCC3)ccc2N2CCOCC2)cc1,u,x,x,18µM,u,n
CC(C)(C)c1cc(N2CCOCC2)n2ncc(-c3ccc(Cl)cc3)c2n1,u,n,n,13µM,u,n
CCC(C(=O)O)N1C(=O)/C(=C/C(C)=C/c2ccccc2)SC1=S (stereo not drawn),n,u,n,n,n,u
COc1ccc(N2Cc3c(NCC4CCCCCC4)ncnc3N(C)CC2=O)cc1,x,x,x,x,x,n
CN1C(=O)CN(CCCCOc2ccccc2)C(=O)c2ccccc21,x,x,x,x,x,n
COc1ccc(S(=O)(=O)N(C)[C@H]2C[C@H]3c4cc(Oc5ccccc5C)ccc4CCN3C(=O)[C@H]2[C@H](C)O)cc1,9.2µM,x,x,6.5µM,x,u
CCOC(=O)c1c(-c2ccc(OC)c(OC)c2)csc1NC(=O)c1ccc(C)cc1,n,x,x,n,x,u
Cc1cc(O)c2c(C)c(CC(=O)NCc3ccc(F)cc3)c(=O)oc2c1,x,x,x,x,x,n
COc1ccc(/C=C2\C(=O)N(Cc3ccc(F)cc3)CC(=O)N2Cc2ccccc2)cc1,23µM,n,n,26µM,u,n
Cc1ccc(Cl)cc1NC(=O)COC(=O)c1nn(-c2ccccc2)c(=O)c2ccccc12,x,x,x,x,x,n
O=C(C1CCCN(S(=O)(=O)c2ccc(F)cc2)C1)N1CCCCCC1 (stereo not drawn),12µM,n,n,8.2µM,n,n
CC(C)C(c1nnnn1Cc1ccccc1)N(Cc1ccco1)Cc1cccs1 (stereo not drawn),u,u,n,20.6µM,u,n
COc1ccc(Nc2cc(C)c3c(O)cccc3n2)cc1,21µM,n,n,10µM,u,u
FC(F)(F)c1ccccc1Cc1c(-c2ccccc2)nc2ccc(Cl)cn12,u,x,x,u,x,n
Cc1nn(C)c(C)c1S(=O)(=O)N1CCC(C(=O)NCCC2=CCCCC2)CC1,18.4µM,n,n,u,n,n
CCCCOc1ccc(C(C)NC(=O)c2cccc(Nc3nc4ccccc4n4nnnc34)c2)cc1 (stereo not drawn),5.2µM,x,x,5.8µM,x,n
Cc1occc1C(=O)NNC(=O)Nc1ccc(Cl)c(Cl)c1,15µM,n,n,u,n,n
c1ccc(-c2noc(-c3ccco3)n2)nc1,u,u,u,u,u,n
CCc1cccc(NC(=O)c2cc(S(=O)(=O)N3CCCCC3)ccc2N2CCOCC2)c1,21µM,x,x,16µM,x,n
CCC(C)(CC(=O)Nc1ccc(NC(C)=O)cc1)Cc1nc2ccccc2s1 (stereo not drawn),x,x,x,x,x,n
O=C(NCc1ccccn1)C1CC(c2ccc(Cl)c(Cl)c2)=NO1 (stereo not drawn),u,n,n,21µM,u,n
Cc1cccc(OCC(=O)Nc2ccncc2)c1C,12µM,u,3.2µM,8.2µM,n,n
O=CN1Cc2nc3ccccc3n2-c2cc(Br)ccc21,x,x,x,x,x,n
SMILES,TDP1 cell CPT,RORg inh,Gal4-VP16 FLuc,DT40 TDP1 no CPT,ELG1 repair inh,12-LOX inh
COc1ccc(-c2[nH]c(-c3ccc(O)cc3)nc2-c2ccccc2)cc1,15µM,x,x,u,x,u
Cc1noc(C)c1S(=O)(=O)N1CCC(C(=O)N2CCN(c3ccc(Cl)cc3)CC2)CC1,u,n,n,u,u,n
COc1ccc([C@H]2C[C@@H](O)[C@@H](O)[C@@H]2NS(=O)(=O)c2ccccc2)cc1,x,x,x,x,x,n
O=C(Nc1cccc(S(=O)(=O)N2CCCCC2)c1)[C@@H]1CCCN1S(=O)(=O)c1ccccc1C(F)(F)F,u,x,x,23µM,x,n
COc1ccc(C2=C(O)C(=O)N(c3ccc(OC)cc3)C2c2cccc(Br)c2)cc1 (stereo not drawn),x,x,x,x,x,n
CCCCCCCCNC(=O)c1cccs1,x,x,x,x,x,n
CCOc1ccc(NCc2cccn2-c2nnc(N3CCC(C(=O)NCCCN4CCCCC4)CC3)s2)cc1,u,n,u,23µM,n,n
Nn1c(Nc2ccccc2)nc2sc3c(c2c1=O)CCC3,1µM,n,n,2.9µM,u,u
CN1C(=O)CCCCC1C(=O)NCc1ccc(Cl)cc1 (stereo not drawn),x,x,x,x,x,n
CCCCN(CCCC)C(=O)c1sc2nc(N3CCOCC3)c3c(c2c1N)CCCC3,u,n,n,u,u,n
CS(=O)(=O)Oc1ccc2cc(-c3ccccc3)c(=O)oc2c1,x,x,x,x,x,n
CCC1CCCCN1C(=O)CSc1nc2c([nH]c3ccccc32)c(=O)n1-c1ccc(OC)cc1 (stereo not drawn),u,x,x,18.4µM,x,n
CCCCCNC(=O)C(c1ccnc2ccccc12)n1c(=O)c(-c2ccccc2)nc2ccccc21 (stereo not drawn),u,x,x,u,x,n
COC(=O)N(C)CC(=O)NCc1cccc(C)c1,x,x,x,x,x,n
